Inconclusive results are not listed. Calls of active or inactive are those of the source. Calls come from the whole dose curve; as a rule, active = well fitted inhibition curve with a large enough effect; inconclusive = small, poorly fitted or top-dose-only effect, or effect the other way; inactive = flat fitted curve, though single readings scatter.
molecular target: ATP-dependent 6-phosphofructokinase (Trypanosoma brucei brucei) (UniProt O15648); assay: qHTS Validation Assay to Find Inhibitors of T. brucei phosphofructokinase (AID 485368); settings: T. brucei PFK enzyme assay, qHTS 7-point titration; at 57.5 µM (top of the series)
Sequence (O15648 whole entry, looked up): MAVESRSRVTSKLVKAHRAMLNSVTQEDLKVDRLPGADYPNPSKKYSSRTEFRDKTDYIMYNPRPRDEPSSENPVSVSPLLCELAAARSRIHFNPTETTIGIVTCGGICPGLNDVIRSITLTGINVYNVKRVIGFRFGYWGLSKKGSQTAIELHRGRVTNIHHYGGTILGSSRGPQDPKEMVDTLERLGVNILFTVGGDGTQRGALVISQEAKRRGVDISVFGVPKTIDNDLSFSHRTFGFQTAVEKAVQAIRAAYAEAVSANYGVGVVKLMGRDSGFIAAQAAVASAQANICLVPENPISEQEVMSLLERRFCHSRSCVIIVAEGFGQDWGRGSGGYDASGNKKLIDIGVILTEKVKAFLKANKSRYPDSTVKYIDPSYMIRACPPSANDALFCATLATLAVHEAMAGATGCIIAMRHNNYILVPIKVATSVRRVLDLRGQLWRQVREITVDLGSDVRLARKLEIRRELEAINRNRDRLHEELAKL
Text: NIH Molecular Libraries Probe Production Network [MLPCN]
NIH Chemical Genomics Center [NCGC]
PI Name: Malcolm Walkinshaw, University of Edinburgh
Various species of the protozoan family Trypanosomatidae are responsible for a range of serious human diseases in tropical and subtropical areas of the world. […] Many of the disorders caused by trypanosomatids are fatal if left untreated, but most currently used drugs are inefficient and toxic.
Oxidative metabolism involving the mitochondrial tricarboxylic acid cycle and oxidative phosphorylation are repressed in these parasites, and recent RNA interference (RNAi) experiments have shown that even partial depletion of certain individual glycolytic enzymes can lead to the death of cultured parasites. One such glycolytic enzyme, phosphofructokinase (PFK), catalyzes the formation of fructose-1,6-bisphosphate (F1,6BP) and ADP from fructose-6-phosphate (F6P) and ATP, and in many metabolic circumstances makes an important contribution to the control of flux through the glycolytic pathway. As a specific glycolytic target, PFK is particularly attractive as it catalyzes the first irreversible step in glycolysis, and structural and kinetic studies have shown very substantial and essential differences from corresponding host enzymes, allowing for the discovery of parasite-selective inhibitors.
The goal of this screen is to find small-molecule inhibitors of T. brucei PFK using a biochemical assay that measures PFK activity as a function of ADP production. A luminescence-based assay for T. brucei PFK activity has been developed which uses luciferase to detect production of ADP. Traditional luciferase-based nucleotide detection reagents rely on ATP production as a direct substrate for the luciferase reaction; however, PFK catalyzes the transfer of a phosphate from ATP to F6P, resulting in the net depletion of ATP. To directly measure the ADP product of the PFK reaction, we used the ADP-Glo detection kit (Promega), which utilizes two separate reactions to 1) deplete all remaining uncatalyzed ATP and 2) convert all remaining ADP to ATP, which is then detected through a traditional luciferase-coupled reaction. Compounds were screened as a concentration-titration series that ranged from 57 uM to 0.7 nM.
NCGC Assay Protocol Summary:
Substrate buffer was dispensed into white, solid 1536-well plates at 3uL/well in 0.1M triethanolamine (TEA) buffer, pH 8.0, containing final concentrations of 5 mM MgCl2, 0.01% Tween20, 0.5 mM fructose-6-phosphate (F6P) and 0.1mM ATP. Then, 23 nL of compounds or DMSO were delivered to each well using a pin tool. One uL T. brucei PFK (0.1M TEA, 0.01% Tween20, 0.1% bovine serum albumin (BSA) and 1.25nM PFK, final concentrations) was then dispensed, and plates were incubated at room temperature for 45 min. The luminescent detection reagent, ADP-Glo (Promega), was then added in two steps: the first reagent, ADP-Glo (which converts remaining uncatalyzed ATP), was added at 2.5uL/well and incubated for ten minutes at room temperature, and the second component, Kinase Detection reagent (which converts ADP to ATP as a substrate for luciferase-based luminescence), was added immediately after at 5uL/well, followed by one final ten minute room temperature incubation. The plates were measured on a ViewLux plate reader for luminescent signal using a clear filter with a one second exposure. The %Activity was determined from the corrected luminescence values. As no specific T. brucei PFK inhibitors have been identified in the literature, 1x (1.25nM) and 0x PFK enzyme controls (untreated) were included to normalize %Activity of identified inhibitors; 0x enzyme values corresponded to 100%Activity (full inhibition), while 1x PFK enzyme values were used to normalize 0%Activity (no inhibition).
Concentration-response curves were fitted to the signals arising from the resulting luminescence. […]

Row | SMILES | outcome
1 | CC[C@@]1(O)C(=O)OCc2c1cc1n(c2=O)Cc2cc3ccccc3nc2-1 | inactive
2 | CCCN(CCC)[C@@H]1CCc2ccc(O)cc2C1 | inactive
3 | CCCN1CCO[C@@H]2c3cc(O)ccc3OC[C@H]21 | inactive
4 | O=C(O)[C@@H]1CCN1 | inactive
5 | NC(=NCCC[C@H](N)C(=O)O)N[N+](=O)[O-] | inactive
6 | CS(=N)(=O)CC[C@H](N)C(=O)O (stereo partly specified) | inactive
7 | C[C@@H]1O[C@H](C[N+](C)(C)C)C[C@H]1O | inactive
8 | C[C@@H](N)Cc1cnc[nH]1 | inactive
9 | C[N+]1(C)C2CCC1CC(OC(=O)C(CO)c1ccccc1)C2 (stereo unspecified) | inactive
10 | CNCCc1c[nH]c2ccc(O)cc12 | inactive
11 | C[C@]12CCC3C(CC[C@H]4C[C@H](O)CC[C@]34C)C1CC[C@@H]2C(=O)CO (stereo partly specified) | inactive
12 | CN1C2CCC1CC(OC(=O)c1cc(Cl)cc(Cl)c1)C2 (stereo unspecified) | inactive
13 | Cc1c(C(=O)c2cccc3ccccc23)c2cccc3c2n1[C@H](CN1CCOCC1)CO3 | inactive
14 | NCCc1c[nH]c2ccc(O)cc12 | inactive
15 | S=C(NC1CCCCC1)N1CCC(c2cnc[nH]2)CC1 | inactive
16 | O=C(N[C@H]1CN2CCC1CC2)c1ccc(Cl)cc1 | inactive

Row | SMILES | outcome
17 | NC(CCP(=O)(O)O)C(=O)O (stereo unspecified) | inactive
18 | O=C(O)Cc1cnc[nH]1 | inactive
19 | O=C(O)CC[N+](=O)[O-] | inactive
20 | Clc1cnc(Oc2ccc(Oc3ncc(Cl)cc3Cl)cc2)c(Cl)c1 | inactive
21 | NC1CC1c1ccccc1 (stereo unspecified) | inactive
22 | Oc1ccc2c3c1O[C@H]1c4[nH]c5c(c4C[C@@]4(O)[C@@H](C2)N(CC2CC2)CC[C@]314)C[C@@]1(O)[C@H]2Cc3ccc(O)c4c3[C@@]1(CCN2CC1CC1)[C@H]5O4 | inactive
23 | COC(=O)[C@@H](N)CCCN=C(N)N[N+](=O)[O-] | inactive
24 | CCCN1CCC[C@H](c2cccc(O)c2)C1 | inactive
25 | O=C(Cc1ccc(Cl)c(Cl)c1)N1CCCCC1CN1CCCC1 (stereo unspecified) | inactive
26 | C[N+]1(C)C2CC(OC(=O)[C@H](CO)c3ccccc3)CC1C1OC12 (stereo partly specified) | inactive
27 | CC[C@@H](C(N)=O)N1CCCC1=O | inactive
28 | CCCCc1ccc(C(=O)O)nc1 | inactive
29 | COc1cc(C(O)CN)ccc1O (stereo unspecified) | inactive
30 | NC(CP(=O)(O)O)C(=O)O (stereo unspecified) | inactive
31 | c1ccc(C2(c3ccccc3)CC2C2=NCCN2)cc1 (stereo unspecified) | inactive

From PubChem BioAssay (NCATS)
